In PubChem BioAssay:

assay: reversal of MRP1-mediated doxorubicin resistance, pilot screen, H69AR cells, doxorubicin co-treatment (AID 601); conditions: H69AR cells + 2 uM doxorubicin, CellTiter-Glo, 72 h; measured here: viability with 2 uM doxorubicin; at 10 µM; stronger effect = lower value

SMILES | viability
COC(=O)c1cnn2c(C(F)(F)F)cc(-c3ccco3)nc12 | 76.5%
CCOC(=O)c1ccc(NC(=O)CCc2nc(-c3cccc(C)c3)no2)cc1 | 99.1%
COc1ccccc1C(=O)N1CCN=C1SCc1cccnc1 | 85.3%
c1cncc(-c2nnc3sc(-c4ccco4)nn23)c1 | 98.3%
CC1CN(c2nc(-c3ccccc3)nc3ccccc23)CC(C)O1 (stereo not given) | 80.9%
O=C(NC1CCN(Cc2nnnn2CCc2ccccc2)CC1)c1ccccc1F | 98.3%
O=S(=O)(c1ccc(OCC(O)CN2CCC(Cc3ccccc3)CC2)cc1)N1CCOCC1 (stereo not given) | 94.2%
COc1ccc(C2N(C(=O)c3ccccc3)CCN2C(=O)c2ccccc2)cc1 | 100%
CCSC1=NCN(CCCC(=O)O)CN1 | 102%
O=C(CCOc1ccccc1)NCc1ccccc1 | 90%
CCOC(=O)c1ccccc1NC(=O)c1cc2sccc2n1C | 77%
C=CCn1c(SCC(=O)NC23CC4CC(CC(C4)C2)C3)nc(O)cc1=O | 92.2%
O=C(OCc1ccc2c(c1)OCO2)c1ccc(S(=O)(=O)N2CCCCC2)cc1 | 81.3%
COC(=O)N1CC(c2ccccc2)CC1=O (stereo not given) | 85%
COc1ccc(C2=Nn3c(nnc3-c3ccccc3)SC2)cc1OC | 79.3%
CCOc1ccc(Cl)cc1S(=O)(=O)N1CCCC1 | 94.5%
Cn1c(SCCN2CCCCC2)nnc1-c1ccccc1Br | 95.3%
O=C(COc1ccccc1)N1CCN(C(=O)c2cccc(F)c2)CC1 | 86.7%
COc1ccc(CN2CC(C(=O)NCCCOC(C)C)CC2=O)cc1 (stereo not given) | 95.2%
COC(=O)CSc1nc(C)c(C(C)=O)cc1C#N | 80.4%

SMILES | viability
Cn1c(=O)c2c(nc(Br)n2CCSc2ncccn2)n(C)c1=O | 81.1%
O=C(NCC(c1cccnc1)N1CCOCC1)c1cccs1 (stereo not given) | 93.1%
O=C(CSc1nnnn1-c1ccc(Cl)cc1)NC(=O)Nc1ccc2c(c1)OCCO2 | 74.8%
Cc1nc2sc(C(c3ccco3)N3CCN(c4ccccc4F)CC3)c(O)n2n1 (stereo not given) | 90.3%
CC1CCCCC1NC(=O)CN1CCN(Cc2ccccc2Cl)C1=O (stereo not given) | 68.5%
COc1ccc(-n2c(=O)[nH]cc(C(=O)Nc3ccc(NC(C)=O)cc3)c2=O)cc1 | 95.7%
CCN(CC)CCN1C(=O)C(=O)/C(=C(/O)c2c(C)[nH]c(C(=O)OC)c2C)C1c1ccco1 (stereo not given) | 96.6%
Cc1nc(N2CCc3ccccc32)[nH]c(=O)c1CCC(C)C | 70%
C=COC(=O)CSc1snc(SCC(=O)OC)c1C#N | 95.9%
COc1ccc2[nH]c(=O)c(CN(C(=O)c3ccncc3)C(C)C)cc2c1 | 94.2%
Cc1ccc2cc3cc(C(=O)N4CC(C)CC(C)C4)oc3nc2c1 (stereo not given) | 85.5%
O=C(C1CCN(c2nnnn2-c2ccccc2)CC1)N1CCN(c2ccccc2)CC1 | 77.5%
CCCCSCCCNC(=O)CS(=O)Cc1nc(-c2cccc(C)c2)oc1C (stereo not given) | 91.2%
Cc1cc(C)n(-c2nnc(C)n2/N=C/c2ccccc2F)n1 | 84.9%
O=C(O)c1cc(-c2ccccc2Cl)n[nH]1 | 79.2%
O=C1c2ccccc2C(=O)N1CC(O)Cn1nnc2ccccc21 (stereo not given) | 91.5%
COCCN(C(=O)CCC(=O)Nc1ccccn1)C(C(=O)NC1CCCC1)c1ccc(OC)cc1 (stereo not given) | 96.3%
CCOC(=O)c1ccccc1NC(=O)COC(=O)C1=COCCO1 | 102%
Cc1ccc(-c2cc(C(=O)O)n[nH]2)o1 | 101%
Cn1c(=O)c2c(nc(SCCCO)n2Cc2ccccc2Cl)n(C)c1=O | 27.9%
